HSF1 activator: increases HSF-1 driven luciferase reporter signal | NIH3T3-HGL HSF-1 luciferase reporter, MG132, 8 h; 100% = twice DMSO control signal | activation, % at 9 µM | hit rate 1.7% among 300,000;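 active = mean replicate activation of at least 50% with a set share of replicates each reaching 50%; inconclusive = only one of those two conditions met; inactive = mean below 50% and too few replicates reaching it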;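 note: 0% = median of the neutral control wells and 100% = twice that signal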
MITF act: increases MITF-driven TRPM1 promoter luciferase signal; activation, % at 12.5 µM; SK-MEL-5 TRPM1-promoter luciferase, 24 h; % of positive control, neutral wells = 0; hit rate 0.75% among 300,000;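 active = mean activation of at least 80% with every replicate also reaching 80%; inconclusive = mean reaches 80% but some replicate falls short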;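 note: 0% = neutral control wells and 100% = parthenolide positive control wells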
Wnt act: activators of Wnt/beta-catenin signaling; Wnt/beta-catenin reporter cell assay, activator, plate reader; activation, % at 9.35 µM; hit rate 1.2% among 300,000; in the data active = activation above about 30%, passing the limit was not always enough; inconclusive = no clear call, values can overlap the other calls;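 note: 0% = neutral control wells and 100% = positive control wells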
esBAF inh: inhibitors of esBAF chromatin remodeling in mouse ES cells | AID 602393 | Bmi1-luciferase knock-in reporter, 24 h; 100% = twice the neutral-well signal | reporter increase, % at 12.5 µM | hit rate 2% among 350,000; in the data active = activation above about 40%; inconclusive = no clear call, values can overlap the other calls;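 note: 0% = median of the plate's neutral control wells and 100% = double that signal; a rise in the Bmi1 reporter signal indicates esBAF inhibition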
HSF1 inhib: HSF1 inhibition; AID 2098; activity change, negative = inhibition, % at 7.5 µM (by protocol); NIH3T3-HGL HSE-luciferase, MG132-induced, luminescence 8 h; hits give low values; hit rate 0.77% among 300,000;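 active = more than half of replicate wells show activity change below -50%, luminescence cut by over half; inconclusive = some wells, but at most half, below -50%; inactive = no replicate well below -50%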;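 note: luciferase reports HSF-1 transcriptional activity via heat shock element; 0% = median of DMSO wells and -100% = zero luminescence signal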
Starred values were filed as active, the others as inactive; ? = inconclusive; · = no result given. The list is not random: actives were taken first. Their share in the collection is about 3.9%.

SMILES | HSF1 activator | MITF act | Wnt act | esBAF inh | HSF1 inhib
CCCNC(=O)N(C)C[C@H]1Oc2ncc(C3=CCCC3)cc2C(=O)N([C@H](C)CO)C[C@@H]1C | · | · | · | 4 | ·
COc1cccc(C(=O)O/N=C(\N)c2ccc([N+](=O)[O-])cc2)c1OC | 49 | 84* | · | 21 | 28
COC(=O)C[C@H]1CC[C@H]2[C@@H](COc3ccc(NC(=O)c4ccc(C#N)cc4)cc3C(=O)N2C)O1 | · | · | · | 5 | ·
CCn1cc(C(=O)NN)c(=O)c2cc(F)c(N3CCCCC3)cc21 | 2 | 5 | -1 | 2 | 4
CC(C)(C)c1ccc(-c2cc(-c3ccccc3O)[nH]n2)cc1 | -75 | -4 | -2 | -32 | -72*
OC[C@H]1O[C@@H](c2nc3ccc(-c4nc(-c5ccc(Br)cc5)no4)cc3[nH]2)C[C@@H]1O | · | · | 22 | 55* | ·
Cc1cccc(NC(=O)c2cc3ccccc3c(=O)o2)n1 | 43 | 57 | 52* | 10 | 26
O=C(Nc1ccc(F)cc1)c1ccc(=O)[nH]n1 | -74 | -2 | -2 | -4 | -71*
CCCC(=O)Nc1ccc2c(c1)C(=O)N(C)[C@H]1CC[C@H](CC(=O)NCCc3ccccc3)O[C@H]1CO2 | · | · | · | -3 | ·
O=C(NCCc1ccccc1)[C@H]1[C@H](CO)[C@H]2Cn3c(cccc3=O)[C@H]2N1Cc1ccccc1 | · | · | · | -2 | ·
Cc1noc(C)c1NC(=O)Nc1ccc2c(c1)C(=O)N([C@@H](C)CO)C[C@@H](C)[C@@H](CN(C)S(=O)(=O)c1c(C)noc1C)O2 | · | · | · | -5 | ·
CCOC(=O)c1csc(NC(=O)c2cc3ccccc3o2)n1 | 39 | 44 | 6 | 64* | 12
CC(C)NC(=O)Nc1ccc2c(c1)C(=O)N([C@H](C)CO)C[C@@H](C)[C@@H](CN(C)CC1CCCCC1)OCCCC[C@@H](C)O2 | · | · | · | 0 | ·
O=C(Nc1nc(-c2cc3ccccc3oc2=O)cs1)c1ccc(Br)o1 | 66* | 8 | · | · | 32
O=C(O)c1cnn(-c2nc(-c3ccc(Cl)cc3)cs2)c1C(F)(F)F | 7 | 68 | 10 | 76* | 24
C[C@@H]1CN([C@H](C)CO)C(=O)c2cccc(NC(=O)c3cnccn3)c2O[C@H]1CN(C)C(=O)Nc1ccccc1 | · | · | · | 2 | ·
Cc1oc(-c2ccc(Cl)cc2)cc1C(=O)O | 32 | 43 | 23 | 56* | 15
CCCOc1ccc(/C=N/NC(=S)Nc2ccccc2[N+](=O)[O-])c(O)c1 | -92 | · | · | · | -90*
Cc1cc(C)c(NS(=O)(=O)c2cccc3cccnc23)c(C)c1 | 25 | -3 | · | -7 | 4
Cc1ccc(N=Cc2sc(O)c3ccccc23)c(C)c1 | 17 | · | 0 | 74* | 12
CCCC#Cc1cnc2c(c1)C(=O)N([C@@H](C)CO)C[C@@H](C)[C@@H](CN(C)C(=O)Nc1ccccc1OC)O2 | · | · | · | -8 | ·
Cc1ccc(S(=O)(=O)N(C)C[C@H]2Oc3c(NC(=O)NC(C)C)cccc3C(=O)N([C@H](C)CO)C[C@@H]2C)cc1 | · | · | · | 6 | ·
CCOc1cccc(C(=O)Nc2ccc3c(c2)OCCO3)c1 | 37 | · | 42* | -45 | 18
Nc1c(-c2cccc(Cl)c2)cnc2c(-c3ccccc3)cnn12 | 64* | 58 | 45* | 60* | 26
Cc1noc(C)c1S(=O)(=O)Nc1cccc2c1O[C@@H](CN(C)S(=O)(=O)c1cccs1)[C@@H](C)CN([C@H](C)CO)C2=O | · | · | · | 0 | ·
SMILES | HSF1 activator | MITF act | Wnt act | esBAF inh | HSF1 inhib
COC(=O)C[C@@H]1CC[C@@H]2[C@H](COc3ccc(NC(=O)c4ccccc4F)cc3C(=O)N2C)O1 | · | · | · | -2 | ·
COCC(=O)Nc1ccc2c(c1)[C@@H]1C[C@@H](CC(=O)NCCN3CCCCC3)O[C@H](CO)[C@@H]1O2 | · | · | · | -1 | ·
CCc1ccc(NC(=S)NC(=O)CC(C)C)cc1 | 32 | 51 | 61* | · | 9
COc1ccccc1N(CC(O)CN1CCCC1)S(=O)(=O)c1ccccc1 (stereo unspecified) | -3 | 9 | 1 | 0 | 0
O=C(Cn1cc(C(F)(F)F)cc(Cl)c1=O)NCc1ccc(F)cc1 | 12 | 48 | 9 | 58* | 14
COCCNC(=O)C[C@@H]1CC[C@H]2[C@@H](COC[C@H](O)CN2Cc2ccc(Cl)c(Cl)c2)O1 | · | · | · | 4 | ·
CCCCNC(=O)C(=O)N/N=C/c1ccc(OCc2ccccc2)cc1 | 6 | -13 | -1 | · | -2
CC1=C(C(=O)Nc2ccccn2)C(c2ccccc2Cl)NC(=S)N1 (stereo unspecified) | 14 | 26 | 22 | 66* | 5
Cc1ccc(-c2csc(N/N=C/c3ccco3)n2)cc1 | 13 | 75 | 16 | ? | 1
CC(C)C(=O)Nc1ccc2c(c1)C(=O)N(C)[C@@H]1CC[C@H](CC(=O)NCc3ccccc3)O[C@@H]1CO2 | · | · | · | -12 | ·
COCCn1c(C)cc(C(=O)COC(=O)c2ccc(Br)o2)c1C | -57 | 57 | 4 | · | ?
